Source: PubChem BioAssay (NCATS)
Records with an inconclusive call do not appear. Activity calls are given as the source filed them. Unless noted, calls come from the whole dose curve; as a rule, active = well fitted curve in the direction sought with a large enough effect; inconclusive = small, poorly fitted or top-dose-only effect, or another doubt; inactive = no such curve, though single readings can be large; an effect the other way counts as inactive or inconclusive.

Key:
[1] = biological target: Cytochrome P450 3A4 (Homo sapiens) (UniProt P08684); assay: qHTS Assay for Inhibitors and Substrates of Cytochrome P450 3A4 (AID 884); note: nearly all actives have a fitted effect of over 50% in size; note: potency is the fitted concentration of half-maximal effect
Chain of Cytochrome P450 3A4 (Homo sapiens) (P08684 whole entry, looked up): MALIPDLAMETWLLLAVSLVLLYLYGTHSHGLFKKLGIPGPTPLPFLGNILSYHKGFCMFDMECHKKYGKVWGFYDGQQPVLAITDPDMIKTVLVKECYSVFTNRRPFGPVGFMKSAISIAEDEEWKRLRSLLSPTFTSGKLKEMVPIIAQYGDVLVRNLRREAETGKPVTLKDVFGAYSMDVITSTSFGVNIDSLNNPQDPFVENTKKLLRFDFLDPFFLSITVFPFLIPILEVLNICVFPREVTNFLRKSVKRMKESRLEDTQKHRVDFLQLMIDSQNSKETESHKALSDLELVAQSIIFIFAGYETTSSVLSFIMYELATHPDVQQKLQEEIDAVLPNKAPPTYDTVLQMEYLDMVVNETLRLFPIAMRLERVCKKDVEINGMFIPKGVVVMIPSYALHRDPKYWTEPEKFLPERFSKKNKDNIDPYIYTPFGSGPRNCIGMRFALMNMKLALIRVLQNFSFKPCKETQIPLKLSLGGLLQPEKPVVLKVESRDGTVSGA
Outline: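 Luminescent readout of luciferin produced by CYP3A4 (20 nM) dealkylation of Luciferin-PPXE, 25 uM (its KM). NADPH-driven reaction ran 60 min at RT after 10 min compound preincubation; data scaled to 57 uM ketoconazole as 100% inhibition.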

[2] = Confirmation and Secondary Assay for Modulators of Hemoglobin Beta Chain Splicing at IVS2 654 locus (AID 910);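 note: HeLa cells stably carrying EGFP split by mutant beta-globin IVS2-654 intron; per-well total GFP intensity by laser scanning cytometry after 2-day treatment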
Outline: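 Readout: per-well total peak green fluorescence (488 nm ex, 500–520 nm em) from objects 5–250 µm, reflecting correct splicing of an EGFP-654 reporter. Compounds were applied for 2 days at 37 °C to overnight-plated HeLa EGFP-654 cells; controls were DMSO and 500 nM IVS2-654 PNA.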

[3] = Confirmation and Secondary Assay for Modulators of Hemoglobin Beta Chain Splicing at IVS2 705 locus (AID 930);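 note: HeLa cells stably expressing the EGFP-705 splicing reporter; GFP fluorescence per well restored by corrected splicing of the IVS2-705 intron in EGFP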
Outline: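 First, HeLa EGFP-705 cells are seeded at 500/well in Optimem with 2% FCS and left overnight. Next, compound or DMSO is added for 2 days. Finally wells are laser-scanned and total peak GFP intensity scored.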

[4] = S16 Schwann cell PMP22 intronic element firefly luciferase assay (AID 624032); note: nearly all actives have a fitted effect of over 30% in size; note: potency is the fitted concentration of half-maximal effect
Outline: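 Luciferase reporter of PMP22 intronic-element expression in stably transfected S16 rat Schwann cells, read by ONE-Glo luminescence after 24 h compound exposure at 37 C. Activity scaled between DMSO (0%) and positive-control PTC124; concentration-effect curves quality-classified.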

[5] = S16 Schwann cell PMP22 intronic element beta-lactamase assay (AID 624044; calls by dose curve; note: nearly all actives have a fitted effect of over 15% in size)
Outline: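 Beta-lactamase reporter under a PMP22 intronic regulatory element in stable S16 rat Schwann cells; 24 h compound exposure. 460 nm blue signal normalized between DMSO (0%) and potassium clavulanate, with 535 nm FRET tracking viability; curves classed by r2 and response.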

[6] = system: CP203; assay: qHTS profiling for inhibitors of Plasmodium falciparum proliferation (AID 504749); note: nearly all actives have a fitted effect of over 60% in size; note: potency is the fitted concentration of half-maximal effect; details: P. falciparum in erythrocytes, SYBR Green DNA, 72 h; series mostly up to 12.8 µM
Outline: (§1)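 In a 72 h erythrocytic culture (37 C, humidified, 5% CO2) at 2.5% hematocrit and 0.3% starting parasitemia, compounds were tested; SYBR Green I in detergent lysis buffer stained parasite DNA overnight.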

[7] = system: CP215; assay: as above; details: P. falciparum in erythrocytes, SYBR Green DNA, 72 h; series mostly up to 12.8 µM
Outline: as §1

[8] = system: CP335; assay: as above; details: P. falciparum in erythrocytes, SYBR Green DNA, 72 h; series mostly up to 12.8 µM
Outline: as §1

[9] = system: DFO2036; assay: as above; details: P. falciparum in erythrocytes, SYBR Green DNA, 72 h; series mostly up to 12.8 µM
Outline: as §1

[10] = system: DIV14; assay: as above; details: P. falciparum in erythrocytes, SYBR Green DNA, 72 h; series mostly up to 12.8 µM
Outline: as §1

[11] = system: ICS; assay: as above; details: P. falciparum in erythrocytes, SYBR Green DNA, 72 h; series mostly up to 12.8 µM
Outline: as §1

[12] = system: TAB113; assay: as above; details: P. falciparum in erythrocytes, SYBR Green DNA, 72 h; series mostly up to 12.8 µM
Outline: as §1

[13] = system: W2; assay: as above; details: P. falciparum in erythrocytes, SYBR Green DNA, 72 h; series mostly up to 12.8 µM
Outline: as §1

[14] = biological target: Glucocorticoid receptor (Homo sapiens) (UniProt P04150); assay: GR-EFC Redistribution (AID 451; calls by dose curve; note: potency is the fitted concentration of half-maximal effect); details: CHO-K1 GR-EFC translocation, beta-gal luminescence, 2 h
Chain of Glucocorticoid receptor (Homo sapiens) (P04150 whole entry, looked up, the tested form may be a part): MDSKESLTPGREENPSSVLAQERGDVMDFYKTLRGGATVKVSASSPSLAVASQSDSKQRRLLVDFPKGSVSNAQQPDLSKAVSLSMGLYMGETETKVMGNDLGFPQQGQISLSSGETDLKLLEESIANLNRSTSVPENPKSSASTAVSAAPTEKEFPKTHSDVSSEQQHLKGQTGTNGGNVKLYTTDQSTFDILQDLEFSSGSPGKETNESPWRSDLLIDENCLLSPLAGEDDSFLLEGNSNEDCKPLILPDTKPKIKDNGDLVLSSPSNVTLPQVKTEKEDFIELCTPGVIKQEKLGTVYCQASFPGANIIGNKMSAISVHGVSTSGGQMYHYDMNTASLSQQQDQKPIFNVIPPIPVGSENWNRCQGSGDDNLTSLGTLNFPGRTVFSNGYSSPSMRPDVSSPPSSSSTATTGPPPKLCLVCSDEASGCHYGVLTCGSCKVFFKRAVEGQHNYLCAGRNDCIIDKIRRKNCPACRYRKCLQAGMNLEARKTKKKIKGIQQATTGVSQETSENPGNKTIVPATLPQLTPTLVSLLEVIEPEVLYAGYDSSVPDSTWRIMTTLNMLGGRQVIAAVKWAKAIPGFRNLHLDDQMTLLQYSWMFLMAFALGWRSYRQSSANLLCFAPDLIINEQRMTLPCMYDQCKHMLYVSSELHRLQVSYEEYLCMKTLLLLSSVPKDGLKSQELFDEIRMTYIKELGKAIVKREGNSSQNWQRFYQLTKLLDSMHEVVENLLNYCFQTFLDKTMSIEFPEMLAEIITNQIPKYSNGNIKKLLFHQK
Outline: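 Translocation of GR-ED fusion to nuclear EA restores b-gal, read by luminescence after 1 h room-temperature detection. Engineered CHO-K1 biosensor cells, 1,000/well, exposed 2 h at 37 C to titrations up to 46 uM final.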

[15] = biological target: Cytochrome P450 2D6 (Homo sapiens) (UniProt P10635); assay: qHTS Assay for Inhibitors and Substrates of Cytochrome P450 2D6 (AID 891);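 note: luciferin methyl ether substrate demethylated by CYP2D6 with NADPH regeneration; nearly all actives have a fitted effect of over 60% in size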
Chain of Cytochrome P450 2D6 (Homo sapiens) (P10635 whole entry, looked up): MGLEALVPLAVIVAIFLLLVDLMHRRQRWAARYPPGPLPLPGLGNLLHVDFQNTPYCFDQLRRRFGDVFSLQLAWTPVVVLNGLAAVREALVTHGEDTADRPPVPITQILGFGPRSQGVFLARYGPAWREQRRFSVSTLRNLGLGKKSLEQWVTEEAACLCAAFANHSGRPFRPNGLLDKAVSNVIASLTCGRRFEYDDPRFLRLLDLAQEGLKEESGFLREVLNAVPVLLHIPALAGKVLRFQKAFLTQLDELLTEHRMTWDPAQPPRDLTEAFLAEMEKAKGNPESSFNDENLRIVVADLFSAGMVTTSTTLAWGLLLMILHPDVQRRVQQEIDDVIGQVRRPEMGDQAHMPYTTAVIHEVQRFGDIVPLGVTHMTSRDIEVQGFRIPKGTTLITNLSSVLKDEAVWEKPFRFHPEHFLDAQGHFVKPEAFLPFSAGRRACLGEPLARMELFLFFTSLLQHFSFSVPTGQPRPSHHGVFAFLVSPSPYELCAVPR
Outline: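 Luminescent read-out of luciferin formed by 5 nM human CYP2D6 demethylating 30 uM Luciferin-ME EGE (Km level) over 60 min at room temperature after NADPH regeneration addition. Data normalized to full inhibition by 1.43 uM quinidine.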

[16] = biological target: Cytochrome P450 2C19 (Homo sapiens) (UniProt P33261); assay: qHTS Assay for Inhibitors and Substrates of Cytochrome P450 2C19 (AID 899); note: nearly all actives have a fitted effect of over 60% in size
Chain of Cytochrome P450 2C19 (Homo sapiens) (P33261 whole entry, looked up): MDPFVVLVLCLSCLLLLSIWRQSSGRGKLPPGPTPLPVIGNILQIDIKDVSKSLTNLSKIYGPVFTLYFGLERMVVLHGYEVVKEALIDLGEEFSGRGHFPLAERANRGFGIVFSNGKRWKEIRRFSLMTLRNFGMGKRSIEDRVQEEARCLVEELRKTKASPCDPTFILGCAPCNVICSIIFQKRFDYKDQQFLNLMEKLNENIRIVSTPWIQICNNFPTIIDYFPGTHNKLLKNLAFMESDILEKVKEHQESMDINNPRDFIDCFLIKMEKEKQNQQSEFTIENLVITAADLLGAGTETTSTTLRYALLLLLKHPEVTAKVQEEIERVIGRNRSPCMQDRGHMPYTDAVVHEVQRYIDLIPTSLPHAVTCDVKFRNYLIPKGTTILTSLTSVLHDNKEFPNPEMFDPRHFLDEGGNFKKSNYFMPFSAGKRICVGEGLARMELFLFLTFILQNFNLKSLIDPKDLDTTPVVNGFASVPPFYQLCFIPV
Outline: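 Reactions contain 5nM enzyme, 10uM Luciferin-H EGE (KM) and 50mM KPO4; compound preincubates 10 min at 37C, NADPH regeneration starts turnover for 60 min. Luminescence after detection reagent gives activity.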

[17] = biological target: Cytochrome P450 3A4 (Homo sapiens) (UniProt P08684); assay: qHTS Assay for Activators of Cytochrome P450 3A4 (AID 885); note: nearly all actives have a fitted effect of over 65% in size
Outline: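 Activators are scored by enhanced luminescence from CYP3A4 conversion of luciferin-PPXE (25uM, equal to KM) to luciferin, after 60 min at RT with an NADPH-regenerating system.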

[18] = system: 7G8; assay: qHTS profiling for inhibitors of Plasmodium falciparum proliferation (AID 504749); note: nearly all actives have a fitted effect of over 60% in size; note: potency is the fitted concentration of half-maximal effect; details: P. falciparum in erythrocytes, SYBR Green DNA, 72 h; series mostly up to 12.8 µM
Outline: as §1

Measured: Potency

CC1(C)OC2CO[C@]3(COS(N)(=O)=O)OC(C)(C)OC3C2O1 (stereo partly specified)
inactive: [1] | [2] | [3] | [4] | [5] | [6] | [7] | [8] | [9] | [10] | [11] | [12] | [13]

CC/C=C\C[C@H]1C(=O)CC[C@@H]1CC(=O)O
inactive: [14] > 46 µM | [1] | [15] | [16]

CCC(C)C(=O)OC1CCC=C2C=CC(C)C(CCC3CC(O)CC(=O)O3)[C@@H]21 (stereo partly specified)
inactive: [17] | [2] | [3] | [4] | [18] | [6] | [7] | [8] | [10] | [11] | [13]
active: [1] 20 µM

COC1C=CO[C@@]2(C)Oc3c(C)c(O)c4c(O)c(c(C=NN5CCN(C)CC5)c(O)c4c3C2=O)NC(=O)/C(C)=C\C=CC(C)C(O)[C@@H](C)C(O)C(C)[C@H](OC(C)=O)C1C (stereo partly specified)
active: [4] 20.3 µM | [18] 0.112 µM | [6] 4.26 µM | [7] 4.26 µM | [8] 0.953 µM | [9] 3.55 µM | [10] 0.301 µM | [11] 0.0891 µM | [12] 0.316 µM | [13] 0.12 µM
inactive: [2] | [3] | [5]

Nc1ncnc2c1nc(Br)n2[C@H]1O[C@H]2COP(=O)(O)O[C@H]2[C@@H]1O
inactive: [14] > 46 µM

C[C@]1(c2ccccc2)OC(C(=O)O)=CC1=O
inactive: [4] | [18] | [6] | [7] | [8] | [9] | [10] | [11] | [12] | [13]

CNC1C(OC2C(O[C@@H]3C(O)C(O)[C@@H](N=C(N)N)C(O)C3N=C(N)N)OC(C)[C@@]2(O)CO)OC(CO)C(O)C1O (stereo partly specified)
inactive: [1] | [2] | [3] | [4] | [5] | [18] | [7] | [8] | [9] | [10] | [11] | [12] | [13]
